Tested on: XIP peptide (Xip251-270) binding
Test: XIP fragment 251-270 binding compounds – biochemical, small-molecule microarray, fluorescence 635/667 nm, 0.1 µg/mL protein, primary screen (AID 1182)
Details: fluorescent protein binding, 635 nm, higher = more signal, called active from +8 up or from −8 down

Composite z-score, inactive:
CN(C)CCCCNC(=O)[C@H]1C[C@H]2C(=O)NCC(=O)N2[C@H]1c1ccc(O)cc1 0.372
CC(C)=CCCC(C)=CC(O)C1C=CC2C(=O)NC(=O)C2N1Nc1ccc(Cl)cc1Cl (stereo not given) 0.323
COc1cc(OC)c(C(O)C2C=CC3C(=O)N(c4ccccc4)C(=O)C3N2Nc2ccc(C(C)C)cc2)cc1Br (stereo not given) 0.242
CCN(CC)c1ccc(N2CC=CC34O[C@@H]5C=CCCOC(=O)C5[C@H]3C(=O)N(C(C)CO)[C@@H]4C2=O)cc1 (stereo not given in full) 0.587
CCOC(=O)C1=CCC(c2cc3ccccc3[nH]2)N(CCN2CC(C(=O)OCC)=CCC2c2cc3ccccc3[nH]2)C1 (stereo not given) 0.401
COc1ccc([Si](C)(C)[C@H]2[C@H](CC(=O)N3Cc4ccccc4C[C@H]3CO)O[C@@]3(C(=O)N(C)c4c(Br)cc(C)cc43)[C@@H]2C)cc1 0.0621
CN1C(=O)[C@@H]2[C@@H](CC(COc3ccccc3)=C3[C@@H](CCc4ccccc4)OB(O)C[C@@H]32)C1=O 0.106
CN1C(=O)C2C(C1=O)C1C=C(CCCO)C2C(C2CC2)N1Cc1cccc(OC(F)(F)F)c1 (stereo not given) 0.0292
COc1ccc(C(=O)Nc2cccc(CN3C(=O)[C@]4(O[C@H](CC(=O)N5Cc6ccccc6C[C@H]5CO)[C@@H]([Si](C)(C)c5ccc(OC)cc5)[C@@H]4C)c4ccccc43)c2)cc1 -0.335
CN(C)C(=O)[C@@]1(Cc2ccccc2CN=[N+]=[N-])COC(c2ccc(OCCCO)cc2)=N1 0.182
COc1ccc(C(=O)Nc2cccc(CN3C(=O)[C@@]4(O[C@@H](CC(=O)N5CCC[C@H]5CO)[C@H]([Si](C)(C)c5ccc(OC)cc5)[C@H]4C)c4ccccc43)c2)cc1 0.802
O=C(NCCN1CCOCC1)[C@@H]1c2ccccc2C(=O)N(Cc2ccccc2C(F)(F)F)[C@H]1c1ccc(CO)cc1 0.3
C=CC1c2cc(O)c(OC)cc2CCN1C (stereo not given) 0.767
COC(=O)[C@@]1(Cc2ccc(OC)cc2)[C@H]2c3cc(C(=O)N4CCCC4)n(Cc4ccc(Cl)c(C(F)(F)F)c4)c3C[C@H]2CN1C(=O)c1ccccc1 0.151
COc1ccc(C(=O)Nc2ccc3c(c2)[C@@]2(O[C@H](CCO)[C@@H]([Si](C)(C)c4ccc(OC)cc4)[C@@H]2C)C(=O)N3Cc2ccccc2)cc1 0.396
Cc1ccc(S[C@]2(C(=O)NCc3ccccc3)CC(=O)N(Cc3ccccc3C(F)(F)F)[C@@H]2c2ccc(CO)cc2)cc1 0.903
CC1CC/C=C\[C@H]2OC34C=CCN(c5ccc6ccccc6c5)C(=O)[C@H]3N(C(C)CO)C(=O)[C@@H]4C2C(=O)O1 (stereo not given in full) -0.0371
Cc1ccc(N2C(=O)c3ccccc3[C@](C)(C(=O)NCCCN(C)C)[C@@H]2c2ccc(CO)cc2)nc1 0.0854
CCCC[C@H]1OB(O)C[C@H]2C1=C(COc1ccccc1)C[C@H]1C(=O)C=CC(=O)[C@H]12 0.0738
CC(C)C(=C=CC[C@H](O)c1ccccc1OCCO)C[C@H](O)COCc1ccccc1 -0.182
COC(=O)[C@@]1(Cc2ccc(OC)cc2)[C@H]2c3cc(C(=O)N4CCCC4)n(Cc4ccc(C(F)(F)F)nc4)c3C[C@H]2CN1C(=O)c1ccccc1 0.143
Cc1ccc(F)cc1S(=O)(=O)N[C@H]1CCN(Cc2ccc(OC(C)C)cc2)C1 0.479
CC(C)C(=C=CC[C@H](O)c1ccccc1OCCO)C[C@H](O)c1cc(Cl)cc(Cl)c1O 0.35
C=C1C(=O)C=C2CN(C(=O)c3ccccc3)[C@@](Cc3ccc(OC)cc3)(C(=O)OC)[C@@H]12 0.187
COc1ccc(C(=O)Nc2ccc(CN3C(=O)[C@@]4(O[C@@H](CCn5cc(CCO)nn5)[C@H]([Si](C)(C)c5ccc(OC)cc5)[C@H]4C)c4ccccc43)cc2)cc1 1.04

Reference: PubChem BioAssay
